In the supplement of paper PMC3334620:
In all, about 33,000 sequences were measured (“E-score (-0.5 to 0.5)”: median about -0.054, highest 2% from about 0.35 on). Only a selection was taken, and the highest values are over-represented in it overall.

Biological target: T1, Stb5 (UniProt P38699)
T1 sequence: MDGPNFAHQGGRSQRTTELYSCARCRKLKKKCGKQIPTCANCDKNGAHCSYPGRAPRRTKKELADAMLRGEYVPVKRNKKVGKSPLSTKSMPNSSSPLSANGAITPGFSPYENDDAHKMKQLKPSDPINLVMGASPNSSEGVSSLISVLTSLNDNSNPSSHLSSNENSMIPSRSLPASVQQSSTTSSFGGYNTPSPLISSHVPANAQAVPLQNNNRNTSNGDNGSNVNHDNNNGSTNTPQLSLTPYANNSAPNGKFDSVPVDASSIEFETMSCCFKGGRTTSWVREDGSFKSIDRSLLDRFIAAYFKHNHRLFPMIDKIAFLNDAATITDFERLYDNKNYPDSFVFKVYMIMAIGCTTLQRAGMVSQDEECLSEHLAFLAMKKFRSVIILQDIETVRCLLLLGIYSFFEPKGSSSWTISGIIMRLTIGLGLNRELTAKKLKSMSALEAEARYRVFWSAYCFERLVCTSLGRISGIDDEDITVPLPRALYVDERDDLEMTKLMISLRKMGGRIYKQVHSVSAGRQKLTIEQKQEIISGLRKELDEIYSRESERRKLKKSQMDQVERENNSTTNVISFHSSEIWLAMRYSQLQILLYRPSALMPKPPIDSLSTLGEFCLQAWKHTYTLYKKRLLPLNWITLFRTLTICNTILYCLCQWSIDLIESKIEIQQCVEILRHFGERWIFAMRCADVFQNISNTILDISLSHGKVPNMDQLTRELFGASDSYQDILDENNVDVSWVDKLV
Assay: PBM E-score (8-mer binding enrichment) (E-score (-0.5 to 0.5)); higher = stronger / more preferred TF binding
Conditions: protein concentration: 200 nM; construct: GST-full length
Protocol: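 Universal 'all 10-mer' protein binding microarrays (Agilent AMADID 015681) probed with GST-tagged S. cerevisiae TFs (full-length or DBD) made by in vitro transcription/translation (PURExpress), about 100-200 nM. Bound TF was detected with fluorescent anti-GST. Each ungapped 8-mer (which stands for itself and its reverse complement) is scored by the PBM enrichment score (E-score), a modified Wilcoxon-Mann-Whitney statistic from -0.5 to +0.5, computed with the Universal PBM Analysis Suite. Scale: above 0.35 generally sequence-specific binding.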

| Sequence | PBM E-score |
| --- | --- |
| CCCGAGCA | -0.166 |
| CGCCGACA | 0.354 |
| ATAACACC | 0.461 |
| CTACCGAC | 0.264 |
| AGTACCCG | 0.0305 |
| ATAATCCA | -0.0209 |
| AGCTCCTC | -0.184 |
| CCCGCGGG | 0.361 |
| CCGCGCGG | 0.404 |
| ATAAACGA | 0.0369 |
| AAATCGCG | -0.0128 |
| AGTTCCGA | 0.374 |
| ACGGCGTA | 0.0801 |
| TAGGACAA | -0.287 |
| CGTCGTAC | 0.0941 |
| GCGCCGAC | 0.28 |
| ATGTTCCG | 0.249 |
| AAAAAGCT | -0.205 |
| ACCACCTA | -0.134 |
| ATTGCCGA | 0.318 |
| AAAACACG | -0.0278 |
| CCTTATCC | 0.00435 |
| ATACCCCG | 0.392 |
| CCGACCGG | 0.382 |
| AGCGGAGA | 0.236 |

| Sequence | PBM E-score |
| --- | --- |
| AGGAGCAC | -0.252 |
| AACGTCCG | 0.375 |
| AGAGGCGG | 0.253 |
| ACCGACAA | 0.369 |
| TTCTCAAA | -0.128 |
| CGGACTTC | 0.374 |
| GGACGGAC | 0.359 |
| ATATTCCC | 0.372 |
| GTTCCCGA | 0.235 |
| AGCTCTCC | -0.325 |
| CTCATGCC | -0.103 |
| GATTCTCC | 0.112 |
| GCCGCGGA | 0.299 |
| GCCTAGGC | -0.0482 |
| CTAATCCA | -0.106 |
| ATCTCCCG | 0.124 |
| CGCGCCGC | 0.325 |
| GGCCACGA | 0.111 |
| GGACCGAC | 0.318 |
| CCCGGGGC | 0.258 |
| ATACACCA | -0.0712 |
| CGGACCGA | 0.4 |
| CAGGCCGC | 0.187 |
| ATGGCTTA | -0.119 |
| CCTGACCA | -0.291 |

| Sequence | PBM E-score |
| --- | --- |
| CCAAGAGG | -0.138 |
| ATAAGTAC | 0.133 |
| AGCTCCCG | -0.0713 |
| CCGCGGAA | 0.265 |
| ACCCGCTC | 0.246 |
| ACTCGGGG | 0.185 |
| AGTCTGGG | -0.291 |
| ATCGGGCC | 0.297 |
| ACGCCCCG | 0.188 |
| GAACCGCC | 0.187 |
| AAATGCCC | 0.0775 |
| AGACCGCT | 0.345 |
| TAACCCGA | 0.225 |
| CGGGGACC | 0.051 |
| ACCGTCGA | 0.286 |
| CAGACCGC | 0.272 |
| GACAGTTA | -0.0979 |
| CAGCCCGG | 0.246 |
| GGCGGAAC | 0.25 |
| AGTACCAG | -0.0537 |
| AATCCCGA | 0.394 |
| CTCGGTCC | 0.242 |
| CACGGACA | 0.211 |
| ACGTCCGA | 0.333 |
| GCTCCGCC | 0.347 |

| Sequence | PBM E-score |
| --- | --- |
| GGTGTAAC | 0.381 |
| AACTTCAC | -0.293 |
| CAATGCCG | 0.334 |
| AGGTGTTA | 0.381 |
| ATCGGCGG | 0.363 |
| AGAATGAT | -0.254 |
| CCCGCTAC | 0.216 |
| ACGGACAC | 0.215 |
| GAACTGCC | -0.118 |
| ACGATTAC | -0.161 |
| ACCTCCGT | 0.302 |
| CTCGCCGC | 0.0978 |
| ACTTGCAT | 0.0144 |
| AAGGACGG | 0.162 |
| TGCCAGAA | -0.307 |
| TAGTGGCA | -0.0544 |
| GCCCCCCC | -0.161 |
| ACCCGACG | 0.287 |
| AAAACACC | 0.353 |
| ATTCCCGA | 0.379 |
| AGACAGGG | -0.161 |
| GGGCTATA | 0.0715 |
| AGACTTAC | -0.161 |
| AATCCCAT | -0.042 |
| TCACGCGA | -0.0286 |

| Sequence | PBM E-score |
| --- | --- |
| ATCGGTGA | 0.366 |
| ACCACCGT | 0.354 |
| CGGCGCTA | 0.447 |
| CGCCGCCA | 0.348 |
| AGAGTTAA | -0.131 |
| CGGCAGGA | 0.134 |
| AGACGCCA | -0.181 |
| CCGGGTGA | 0.179 |
| CGCGGCGC | 0.318 |
| AGGGTCTA | -0.0622 |
| AACGCCGA | 0.456 |
| CGGTGCCC | 0.27 |
| AAACCGAA | -0.0132 |
| GGCCCGCC | 0.303 |
| ACCCCGGA | 0.308 |
| TAGTCCGA | 0.309 |
| AGTATTAC | 0.0335 |
| CAAAACAG | -0.0698 |
| AGCGGTAC | 0.347 |
| GAGCTCGA | -0.257 |
| CCCCGCCG | 0.381 |
| ACCGCTAT | 0.33 |
| CAGTCCCG | 0.192 |
| AGAGGTAC | -0.205 |
| TGCGGTAA | 0.278 |

| Sequence | PBM E-score |
| --- | --- |
| AAGAACTA | -0.0107 |
| AATACCGT | 0.438 |
| CGGAGTGA | 0.391 |
| AGGACCGC | 0.397 |
| AGGCGCGA | -0.00867 |
| CACGCCCG | 0.0876 |
| CGGCCGGC | 0.284 |
| AATCTTGG | -0.0505 |
| CCCGCGGA | 0.322 |
| CCACCGCC | 0.282 |
| CACGCCGA | 0.133 |
| CCGATCGA | 0.285 |
| CCCGGACA | 0.315 |
| ACCGCCAC | 0.316 |
| CGCCAGGA | -0.17 |
| ATAAGGGC | 0.0814 |
| AACCGTAG | -0.118 |
| GGGATTTA | 0.351 |
| TGCTGCAA | -0.177 |
| CAGACCGA | 0.174 |
| CCCCCGCG | 0.325 |
| GAAGTTCA | -0.189 |
| CGTTGGAC | -0.0247 |
| AGGGGCGC | -0.0545 |
| AGCGGCAA | 0.2 |

| Sequence | PBM E-score |
| --- | --- |
| CGGGCTCA | 0.358 |
| GAGTCCGC | 0.371 |
| CGCTGTTC | 0.0181 |
| TCGCTAGA | -0.243 |
| CGGATGTA | 0.381 |
| CGGACCCA | 0.381 |
| AATAAGCA | -0.0559 |
| GAAGTTCC | 0.0956 |
| CGACCGAC | 0.271 |
| CAGTCAAG | -0.338 |
| GCACAGAC | 0.0491 |
| GGCGAGTA | -0.101 |
| CTCAAATC | -0.136 |
| CGTTTGCA | 0.0334 |
| ATTCGCCC | 0.125 |
| CGGACAAC | 0.144 |
| AGTCCGAC | 0.436 |
| AATTGCCG | 0.354 |
| ACACCGAA | 0.386 |
| TCTAGTCA | -0.11 |
| ACGGCGAC | 0.264 |
| AAATCCCG | 0.411 |
